± gives the standard deviation of the averaged measurements. Of roughly 5,400 targets only a part is listed; those with the largest changes were picked by preference.
Compound: Nc1nc2c(ncn2[C@@H]2O[C@H](COP(=O)(O)OP(=O)(O)OP(=O)(O)O)[C@@H](O)[C@H]2O)c(=O)[nH]1 [guanosine triphosphate]
Test: NP40-soluble protein abundance relative to vehicle (solubility fold change) (ratio); higher = more soluble protein in presence of GTP
Conditions: concentration: 8mM
Method in brief: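 Jurkat crude lysate (Dounce-homogenised) was treated with eight concentrations from 0.1 to 10 mM for 10 min at room temperature, then 3 min at 37 °C. It was solubilised with 0.8% NP40 and benzonase (60 min, 4 °C) and ultracentrifuged, and the supernatant was TMT-labelled for LC-MS/MS. Intensities were vsn-normalised, and the value is the fold change against the NP40-processed vehicle per replicate, from three independent experiments.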

Chain of UniProt Q9Y4P8 (Q9Y4P8 whole entry): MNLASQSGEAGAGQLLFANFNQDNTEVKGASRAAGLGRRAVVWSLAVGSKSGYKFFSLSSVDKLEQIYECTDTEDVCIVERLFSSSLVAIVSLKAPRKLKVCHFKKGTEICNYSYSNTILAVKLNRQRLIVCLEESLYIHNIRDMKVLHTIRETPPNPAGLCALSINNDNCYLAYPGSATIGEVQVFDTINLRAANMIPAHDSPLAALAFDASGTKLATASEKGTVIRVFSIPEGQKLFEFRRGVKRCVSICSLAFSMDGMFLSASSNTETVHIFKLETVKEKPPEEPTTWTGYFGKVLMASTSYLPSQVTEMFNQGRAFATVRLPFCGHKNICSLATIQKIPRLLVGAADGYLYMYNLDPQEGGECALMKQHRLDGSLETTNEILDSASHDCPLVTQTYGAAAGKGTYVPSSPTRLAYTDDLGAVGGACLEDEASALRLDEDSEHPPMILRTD
Chain of UniProt Q969P0 (Q969P0 whole entry): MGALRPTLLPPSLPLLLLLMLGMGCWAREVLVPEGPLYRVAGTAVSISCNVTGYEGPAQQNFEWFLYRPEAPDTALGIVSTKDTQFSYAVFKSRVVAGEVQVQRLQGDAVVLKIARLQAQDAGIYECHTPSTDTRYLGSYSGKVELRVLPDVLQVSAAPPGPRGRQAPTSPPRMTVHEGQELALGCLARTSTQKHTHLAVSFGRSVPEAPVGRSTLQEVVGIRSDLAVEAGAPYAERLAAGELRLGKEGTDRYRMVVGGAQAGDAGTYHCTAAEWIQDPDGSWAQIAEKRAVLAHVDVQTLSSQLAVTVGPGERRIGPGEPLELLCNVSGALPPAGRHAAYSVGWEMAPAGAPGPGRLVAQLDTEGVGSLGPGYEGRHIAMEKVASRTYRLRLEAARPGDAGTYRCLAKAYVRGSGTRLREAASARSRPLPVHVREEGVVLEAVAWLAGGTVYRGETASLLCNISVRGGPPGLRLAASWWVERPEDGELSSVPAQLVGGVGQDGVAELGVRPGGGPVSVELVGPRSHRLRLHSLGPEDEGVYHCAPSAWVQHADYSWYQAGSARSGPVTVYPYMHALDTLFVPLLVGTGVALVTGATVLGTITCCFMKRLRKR
Chain of UniProt Q9BTY7 (Q9BTY7 whole entry): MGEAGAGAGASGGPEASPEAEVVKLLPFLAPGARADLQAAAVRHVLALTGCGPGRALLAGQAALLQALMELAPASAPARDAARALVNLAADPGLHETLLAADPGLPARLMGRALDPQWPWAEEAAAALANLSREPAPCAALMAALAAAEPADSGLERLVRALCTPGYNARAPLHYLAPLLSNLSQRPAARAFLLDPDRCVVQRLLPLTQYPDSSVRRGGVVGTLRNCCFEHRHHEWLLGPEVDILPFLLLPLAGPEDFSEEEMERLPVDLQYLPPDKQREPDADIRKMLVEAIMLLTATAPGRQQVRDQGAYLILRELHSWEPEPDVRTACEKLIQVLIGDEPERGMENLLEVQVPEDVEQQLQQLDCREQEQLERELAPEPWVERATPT
Chain of UniProt Q9Y2A7 (Q9Y2A7 whole entry): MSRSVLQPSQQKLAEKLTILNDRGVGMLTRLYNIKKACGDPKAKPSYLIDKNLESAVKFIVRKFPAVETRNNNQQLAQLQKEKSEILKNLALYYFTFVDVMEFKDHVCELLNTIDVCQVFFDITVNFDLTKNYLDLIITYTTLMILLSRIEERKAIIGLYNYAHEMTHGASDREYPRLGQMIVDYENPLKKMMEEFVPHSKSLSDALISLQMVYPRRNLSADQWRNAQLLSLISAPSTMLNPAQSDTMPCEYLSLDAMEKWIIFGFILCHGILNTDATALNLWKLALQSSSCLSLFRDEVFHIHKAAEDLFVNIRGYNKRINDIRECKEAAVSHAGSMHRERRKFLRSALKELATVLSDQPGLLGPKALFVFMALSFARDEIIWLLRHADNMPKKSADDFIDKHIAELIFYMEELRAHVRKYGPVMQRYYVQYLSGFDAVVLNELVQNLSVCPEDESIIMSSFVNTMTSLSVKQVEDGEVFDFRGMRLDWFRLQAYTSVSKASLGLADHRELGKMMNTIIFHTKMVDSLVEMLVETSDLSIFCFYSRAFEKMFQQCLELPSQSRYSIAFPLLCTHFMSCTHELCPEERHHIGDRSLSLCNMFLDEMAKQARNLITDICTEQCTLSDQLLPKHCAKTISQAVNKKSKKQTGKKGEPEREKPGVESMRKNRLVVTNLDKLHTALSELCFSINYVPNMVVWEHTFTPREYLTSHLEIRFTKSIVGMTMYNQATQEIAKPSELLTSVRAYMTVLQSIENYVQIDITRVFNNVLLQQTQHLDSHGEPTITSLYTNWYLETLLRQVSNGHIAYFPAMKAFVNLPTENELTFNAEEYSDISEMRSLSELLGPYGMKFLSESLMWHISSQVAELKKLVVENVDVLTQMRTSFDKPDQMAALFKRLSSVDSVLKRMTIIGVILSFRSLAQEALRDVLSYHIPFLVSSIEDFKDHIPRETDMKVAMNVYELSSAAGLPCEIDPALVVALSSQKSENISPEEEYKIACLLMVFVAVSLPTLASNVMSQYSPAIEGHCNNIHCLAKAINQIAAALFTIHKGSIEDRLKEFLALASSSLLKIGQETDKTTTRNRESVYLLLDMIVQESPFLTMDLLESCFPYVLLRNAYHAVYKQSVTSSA
Chain of UniProt Q9UII2 (Q9UII2 whole entry): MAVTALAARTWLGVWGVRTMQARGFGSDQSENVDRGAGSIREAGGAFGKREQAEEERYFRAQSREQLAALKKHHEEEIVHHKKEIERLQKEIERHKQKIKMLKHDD
Chain of UniProt Q9HA64 (Q9HA64 whole entry): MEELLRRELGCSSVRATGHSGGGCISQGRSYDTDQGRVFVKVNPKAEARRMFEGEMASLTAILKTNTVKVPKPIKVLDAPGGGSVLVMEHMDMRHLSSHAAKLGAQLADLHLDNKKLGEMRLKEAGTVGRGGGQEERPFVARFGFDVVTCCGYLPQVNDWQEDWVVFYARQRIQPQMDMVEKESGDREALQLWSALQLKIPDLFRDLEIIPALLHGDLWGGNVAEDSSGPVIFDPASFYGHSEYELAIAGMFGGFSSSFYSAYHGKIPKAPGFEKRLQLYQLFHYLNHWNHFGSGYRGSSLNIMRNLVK
Chain of UniProt Q9UKV8 (Q9UKV8 whole entry): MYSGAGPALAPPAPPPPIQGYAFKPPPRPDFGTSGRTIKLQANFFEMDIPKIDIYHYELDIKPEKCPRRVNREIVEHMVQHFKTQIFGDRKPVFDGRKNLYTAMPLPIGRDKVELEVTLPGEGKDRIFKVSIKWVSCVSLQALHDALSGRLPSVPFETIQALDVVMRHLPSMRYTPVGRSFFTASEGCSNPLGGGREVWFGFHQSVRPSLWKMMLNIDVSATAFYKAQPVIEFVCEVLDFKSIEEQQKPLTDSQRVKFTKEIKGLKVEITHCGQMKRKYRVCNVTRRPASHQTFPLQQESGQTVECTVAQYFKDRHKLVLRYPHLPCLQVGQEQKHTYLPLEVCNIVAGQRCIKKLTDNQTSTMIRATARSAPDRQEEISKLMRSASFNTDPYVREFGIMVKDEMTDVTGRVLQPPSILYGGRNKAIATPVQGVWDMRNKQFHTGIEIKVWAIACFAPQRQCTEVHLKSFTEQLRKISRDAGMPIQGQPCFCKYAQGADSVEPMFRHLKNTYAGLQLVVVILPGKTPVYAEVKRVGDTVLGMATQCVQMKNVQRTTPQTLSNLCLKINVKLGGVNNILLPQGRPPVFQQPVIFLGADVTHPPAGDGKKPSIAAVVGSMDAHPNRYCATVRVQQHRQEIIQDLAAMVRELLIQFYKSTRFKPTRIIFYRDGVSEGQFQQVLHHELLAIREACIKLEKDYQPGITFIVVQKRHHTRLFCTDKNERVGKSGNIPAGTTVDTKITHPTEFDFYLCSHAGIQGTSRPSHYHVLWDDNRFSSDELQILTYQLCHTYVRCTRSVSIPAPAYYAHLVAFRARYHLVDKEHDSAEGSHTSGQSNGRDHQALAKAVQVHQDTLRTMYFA
Chain of UniProt Q969H8 (Q969H8 whole entry): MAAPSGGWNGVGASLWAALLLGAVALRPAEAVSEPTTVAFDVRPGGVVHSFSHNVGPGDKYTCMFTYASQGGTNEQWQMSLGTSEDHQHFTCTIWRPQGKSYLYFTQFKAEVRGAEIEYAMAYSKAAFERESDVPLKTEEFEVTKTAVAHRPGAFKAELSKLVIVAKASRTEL
Chain of UniProt Q9Y5J1 (Q9Y5J1 whole entry): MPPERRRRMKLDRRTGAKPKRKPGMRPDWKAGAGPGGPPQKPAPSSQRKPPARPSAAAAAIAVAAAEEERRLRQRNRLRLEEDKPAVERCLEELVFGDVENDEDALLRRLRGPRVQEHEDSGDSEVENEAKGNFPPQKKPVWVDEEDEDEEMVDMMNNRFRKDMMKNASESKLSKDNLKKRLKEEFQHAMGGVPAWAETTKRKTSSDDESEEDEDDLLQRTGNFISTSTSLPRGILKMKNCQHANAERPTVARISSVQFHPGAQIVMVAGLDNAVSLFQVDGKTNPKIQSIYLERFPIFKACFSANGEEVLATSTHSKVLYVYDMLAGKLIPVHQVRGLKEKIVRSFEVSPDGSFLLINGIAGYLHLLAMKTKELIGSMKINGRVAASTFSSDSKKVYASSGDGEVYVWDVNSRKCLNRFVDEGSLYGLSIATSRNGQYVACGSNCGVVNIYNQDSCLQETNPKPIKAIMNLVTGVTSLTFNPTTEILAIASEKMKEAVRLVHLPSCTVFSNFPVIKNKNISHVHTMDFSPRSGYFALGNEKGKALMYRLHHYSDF
Chain of UniProt Q9NX40 (Q9NX40 whole entry): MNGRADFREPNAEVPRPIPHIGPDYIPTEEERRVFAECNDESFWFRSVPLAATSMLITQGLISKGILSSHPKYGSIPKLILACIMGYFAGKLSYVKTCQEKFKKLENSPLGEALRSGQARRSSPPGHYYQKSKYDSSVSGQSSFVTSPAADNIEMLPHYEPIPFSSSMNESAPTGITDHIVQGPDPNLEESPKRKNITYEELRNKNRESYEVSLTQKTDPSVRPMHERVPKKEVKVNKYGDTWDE

Target	NP40-soluble protein abundance
UTP18 (UniProt Q9Y5J1)	1.37 ± 0.17
DDX18 (UniProt Q9NVP1)	1.69 ± 0.043
STUB1 (UniProt Q9UNE7)	1.01 ± 0.049
NCAPG (UniProt Q9BPX3)	0.987 ± 0.056
UniProt Q96EM0	0.85 ± 0.16
XRN2 (UniProt Q9H0D6)	1 ± 0.039
HIRIP3 (UniProt Q9BW71)	1.13 ± 0.06
X5CMH5 (UniProt Q03519)	0.934 ± 0.015
PGAM5 (UniProt Q96HS1)	1.86 ± 0.4
FN3KRP (UniProt Q9HA64)	0.89 ± 0.047
UniProt Q9UJX5|Q9UJX5-3|Q9UJX5-2	1.2 ± 0.23
UniProt Q9Y2A7|Q9Y2A7-2	1.02 ± 0.026
UniProt Q96MT7-2	0.834 ± 0.052
UniProt Q969P0|Q969P0-3	0.953 ± 0.053
UniProt Q9UII2	0.93 ± 0.07
NHP2 (UniProt Q9NX24)	1.45 ± 0.16
DMAP1 (UniProt Q9NPF5)	1.29 ± 0.2
UniProt Q96T23|Q96T23-2	2.49 ± 0.49
WDR3 (UniProt Q9UNX4)	2.04 ± 0.12

Target	NP40-soluble protein abundance
UniProt Q9NVI7-2	2.04 ± 0.29
UniProt Q9NW08|Q9NW08-2	1.13 ± 0.18
UniProt Q9NVK5|Q9NVK5-2	1.28 ± 0.17
UniProt Q9BTY7	0.924 ± 0.18
UniProt Q9UKV8	1.07 ± 0.057
UniProt Q9NY12|Q9NY12-2	1.9 ± 0.27
UniProt Q9UKA9|Q9UKA9-4	0.963 ± 0.029
TMOD3 (UniProt Q9NYL9)	1 ± 0.048
UniProt Q96L91|Q96L91-2|Q96L91-3|Q96L91-5	1.32 ± 0.22
RAB21 (UniProt Q9UL25)	0.812 ± 0.048
OCIAD1 (UniProt Q9NX40)	0.956 ± 0.034
UniProt Q93052|A0A087WZF1|C9JXK9	0.906 ± 0.083
UniProt Q99707|Q99707-2	0.928 ± 0.023
CCDC134 (UniProt Q9H6E4)	0.869 ± 0.1
UniProt Q9BX67	0.953 ± 0.035
UniProt Q969H8	0.8 ± 0.046
UniProt Q9UMX0|Q9UMX0-2	1.02 ± 0.053
UniProt Q9Y4P8|Q9Y4P8-4|Q9Y4P8-6	0.954 ± 0.042
UniProt Q9NS23|Q9NS23-2|Q9NS23-3|Q9NS23-4|Q9NS23-5	0.971 ± 0.056

Same assay, conditions: concentration: 10mM

Target	NP40-soluble protein abundance
UTP18 (UniProt Q9Y5J1)	1.57 ± 0.17
DDX18 (UniProt Q9NVP1)	1.94 ± 0.066
STUB1 (UniProt Q9UNE7)	1.03 ± 0.081
NCAPG (UniProt Q9BPX3)	1.01 ± 0.031
UniProt Q96EM0	0.895 ± 0.085
XRN2 (UniProt Q9H0D6)	0.982 ± 0.028
HIRIP3 (UniProt Q9BW71)	1.14 ± 0.094
X5CMH5 (UniProt Q03519)	0.918 ± 0.065
PGAM5 (UniProt Q96HS1)	1.95 ± 0.47
FN3KRP (UniProt Q9HA64)	0.868 ± 0.051
UniProt Q9UJX5|Q9UJX5-3|Q9UJX5-2	1.13 ± 0.17
UniProt Q9Y2A7|Q9Y2A7-2	0.973 ± 0.011
UniProt Q96MT7-2	0.786 ± 0.082
UniProt Q969P0|Q969P0-3	0.919 ± 0.077
UniProt Q9UII2	0.963 ± 0.07
NHP2 (UniProt Q9NX24)	1.75 ± 0.35
DMAP1 (UniProt Q9NPF5)	1.26 ± 0.18
UniProt Q96T23|Q96T23-2	2.71 ± 0.62
WDR3 (UniProt Q9UNX4)	1.974 ± 0.012

Target	NP40-soluble protein abundance
UniProt Q9NVI7-2	2.11 ± 0.29
UniProt Q9NW08|Q9NW08-2	1.09 ± 0.17
UniProt Q9NVK5|Q9NVK5-2	1.27 ± 0.2
UniProt Q9BTY7	1.03 ± 0.14
UniProt Q9UKV8	1.05 ± 0.061
UniProt Q9NY12|Q9NY12-2	2.35 ± 0.49
UniProt Q9UKA9|Q9UKA9-4	0.906 ± 0.027
TMOD3 (UniProt Q9NYL9)	1.08 ± 0.04
UniProt Q96L91|Q96L91-2|Q96L91-3|Q96L91-5	1.34 ± 0.23
RAB21 (UniProt Q9UL25)	0.813 ± 0.093
OCIAD1 (UniProt Q9NX40)	0.974 ± 0.037
UniProt Q93052|A0A087WZF1|C9JXK9	0.901 ± 0.09
UniProt Q99707|Q99707-2	0.927 ± 0.029
CCDC134 (UniProt Q9H6E4)	0.86 ± 0.091
UniProt Q9BX67	0.897 ± 0.06
UniProt Q969H8	0.764 ± 0.085
UniProt Q9UMX0|Q9UMX0-2	1.01 ± 0.039
UniProt Q9Y4P8|Q9Y4P8-4|Q9Y4P8-6	0.896 ± 0.021
UniProt Q9NS23|Q9NS23-2|Q9NS23-3|Q9NS23-4|Q9NS23-5	0.968 ± 0.11
